Laboratory results taken from PubChem BioAssay AID1159580 (chemical genetic matrix, 2015).
The campaign covered roughly 5,500 compounds. About 2,000 (36%) were called active. Another 18% or so got no clear call; they are omitted. Rule as the data show it: active = normalized growth mostly below about 0.91 (no sharp cut-off); inconclusive = no clear call, values can overlap the other calls; inactive = mostly above about 0.92. The list shows a part of the results.

Experiment: chemical genetic growth profiling, strain panel (AID 1159580);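 also: tested at 20 µM; growth read once vehicle control cultures reached saturation at 30 °C; 1 = growth at the plate median or of vehicle wells; lower values mean less growth of the strain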
Settings: S. cerevisiae deletion strains, growth OD

Measured: normalized growth

O=C(O)c1cc[c]([Hg][Cl])cc1
active: locus YAL040C, strain CLN3, stronger effect = lower value 0.825 | locus YER002W, strain NOP16, stronger effect = lower value 0.757 | locus YGR078C, strain PAC10, stronger effect = lower value 0.339 | locus YNL197C, strain WHI3, stronger effect = lower value 0.731 | locus YOR083W, strain WHI5 (second series), stronger effect = lower value 0.77
inactive: locus YCL061C, strain MRC1 (second series), stronger effect = lower value 1.01 | locus YDR150W, strain NUM1, stronger effect = lower value 1 | locus YDR363W, strain ESC2, stronger effect = lower value 0.943 | locus YMR307W, strain GAS1, stronger effect = lower value 0.981 | locus YNL128W, strain TEP1, stronger effect = lower value 0.955 | locus YNL175C, strain NOP13, stronger effect = lower value 0.918 | locus YNL224C, strain SQS1, stronger effect = lower value 0.948 | locus YNL322C, strain KRE1, stronger effect = lower value 1.01 | locus YPL055C, strain LGE1, stronger effect = lower value 0.961
